Pol beta inh = inhibitors of human DNA polymerase beta; actives 1.3% (n = 340,000); Pol beta primer extension/strand displacement, fluorescence kinetic; Potency, µM (highest dose often 114 µM), for inactives: top-dose activity change, negative = inhibition, usual class: inhibitors; P06746; further: on the % scale 0 is the no-effect control and ±100 the full control effect
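10 nM enzyme + cpd, 15 min RT; start with substrate 50 nM final; read 0 min and after 10 min RT. Corrected, normalized data; 4-parameter Hill curve fit.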
POLK inh = DNA polymerase kappa (human) inhibition; Potency, µM (top dose mostly 107 µM), without a hit: top-dose activity, negative = inhibition, actives largely listed as inhibitors; purified Pol kappa, fluorescent DNA synthesis assay, 10 min; actives 0.53% (n = 400,000); Q9UBT6; further: on the % scale 0 is the no-effect control and ±100 the full control effect
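Here, compound and 10 nM enzyme are combined for 15 min at room temperature; adding 50 nM substrate (final) starts DNA synthesis, tracked by fluorescence at 0 and 10 min against buffer-only wells.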
Pol eta inh = inhibitors of human DNA polymerase eta | actives 1.2% (n = 390,000) | Potency, µM (doses to about 114 µM), for inactives: top-dose activity change, negative = inhibition, actives largely listed as inhibitors | AID 588591 | recombinant Pol eta, fluorescent DNA replication assay | Q9Y253; further: on the % scale 0 is the no-effect control and ±100 the full control effect
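Pol eta at 10 nM preincubated with compounds 15 min at room temperature; reaction started with fluorescent substrate (50 nM final) and read kinetically at 0 and 10 min.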
L3MBTL1 block = L3MBTL1 (human) inhibition; Q9Y468; actives 0.66% (n = 230,000); AID 485360; Potency, µM (top dose mostly 57.1 µM), for the others: at the top dose activity, negative = inhibition, hits mostly inhibitors; AlphaScreen L3MBTL1–H3K9me1 peptide binding; further: on the % scale 0 is the no-effect control and ±100 the full control effect; nearly all actives have a fitted effect of over 60% in size
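Read-out is AlphaScreen signal from streptavidin donor and nickel chelate acceptor beads (10 ug/mL final each) bridging L3MBTL1 (50 nM) and biotinylated K9-monomethylated H3(1-15) peptide (75 nM), after 30 min compound exposure at room temperature.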
APE1 inh = APE1 (human) endonuclease inhibition. Potency, µM (titrated, usually from 65.8 µM), for inactives: top-dose activity change, negative = inhibition, hits mostly inhibitors. recombinant APE1, TAMRA/BHQ-2 abasic DNA cleavage fluorescence. actives 0.35% (n = 350,000). AID 2517. P27695;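 further: plate controls were vehicle for no effect and reference inhibitor for full effect; nearly all actives have a fitted effect of over 55% in size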
Target sequence (P27695 whole entry, looked up): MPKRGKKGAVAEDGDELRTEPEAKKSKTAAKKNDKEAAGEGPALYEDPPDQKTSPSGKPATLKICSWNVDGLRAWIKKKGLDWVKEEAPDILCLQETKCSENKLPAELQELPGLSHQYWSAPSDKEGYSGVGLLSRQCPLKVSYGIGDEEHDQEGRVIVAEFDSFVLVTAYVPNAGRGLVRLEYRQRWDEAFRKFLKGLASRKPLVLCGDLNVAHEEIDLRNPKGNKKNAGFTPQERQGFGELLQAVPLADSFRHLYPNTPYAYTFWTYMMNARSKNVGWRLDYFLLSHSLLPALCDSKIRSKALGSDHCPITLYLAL
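APE1 at 0.75 nM preincubated 15 min at room temperature with compound. Reaction then started with 50 nM double-stranded THF-abasic substrate labelled with TAMRA/BHQ-2, and 525/598 nm fluorescence read kinetically. Activity taken as third-minus-first read difference, normalized to DMSO and NSC13755 controls.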
POLI inh = DNA polymerase iota (human) inhibition; Pol iota fluorescent replication assay, 10 min; Potency, µM (top dose mostly 115 µM), for inactives: top-dose activity, negative = inhibition, hits mostly inhibitors; actives 1% (n = 390,000); AID 588590
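Fluorescent replication assay read twice, at 0 min and 10 min after adding 50 nM (final) substrate. Enzyme (10 nM) and compounds were first incubated 15 min at room temperature; enzyme-free buffer wells were negative controls.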
* = called active by the depositor; ! = repeats disagree; [ ] = dose if it differs, or a comment. This is a sample that favours compounds with a hit; in the whole collection about 2.5% have one here. The call rests on the fitted dose curve; in most records, active means well fitted curve in the direction sought with a large enough effect; inconclusive means small, poorly fitted or top-dose-only effect, or another doubt; inactive means no such curve, though single readings can be large; an effect the other way counts as inactive or inconclusive. Potency means the concentration at half of the fitted maximal effect.

`COc1ccc(/C=N/NC(=O)c2ccc(Cl)c(S(N)(=O)=O)c2)cc1OCC(N)=O` gave Pol beta inh -25%, POLK inh 79µM*, Pol eta inh -3%, L3MBTL1 block -10%, APE1 inh inconclusive and POLI inh -19%.
For COc1cc(/C=N/Nc2nn3cnnc3c3ccccc23)ccc1O the results were Pol beta inh 50µM*, POLK inh -2%, Pol eta inh inconclusive, L3MBTL1 block 13%, APE1 inh 6% and POLI inh inconclusive.
For COc1ccc(NC(=O)C2=C(C)Nc3ncnn3C2c2ccc[nH]2)cc1 (stereo not drawn) the results were Pol beta inh 79µM*, POLK inh 5%[60.1 µM], Pol eta inh inconclusive and POLI inh inconclusive.
`CC1CN(C(=O)CSc2nc(N)c(NC(=O)c3ccc(C(F)(F)F)cc3)c(=O)[nH]2)CC(C)O1` (stereo not drawn) gave Pol eta inh -5%.
`N#C/C(=C\c1cccs1)C(=O)c1ccccc1` gave Pol beta inh inconclusive, POLK inh -12%, Pol eta inh -17%, APE1 inh -2% and POLI inh 28µM*.
Screening COc1ccccc1C(=O)NC(=O)CSc1nnc2ccccn12 returned POLK inh -13%, Pol eta inh 1%, L3MBTL1 block 4%, APE1 inh 18% and POLI inh 17%.
CC(C)c1cccc(-c2ccc3c(c2)S(=O)(=O)c2cccc(C(=O)NCc4ccco4)c2C3=O)c1 was read as POLK inh inconclusive, Pol eta inh 40µM*, L3MBTL1 block -26%, APE1 inh -38% and POLI inh inconclusive.
Screening O=C(c1ccc(-c2cc(O)c3ncccc3c2)cc1)N1CCNCC1 returned POLK inh 6%, Pol eta inh -16%, L3MBTL1 block 25µM*, APE1 inh 24% and POLI inh -7%.
CCOc1ccc(NC(=O)CSc2oc(-c3ccc(C)cc3)nc2S(=O)(=O)c2ccc(C)cc2)cc1 was read as Pol beta inh 3.2µM*, POLK inh 1%, Pol eta inh 79µM* and POLI inh 10%.
`O=C(Nc1ccc(Cl)cc1F)c1ccc(COc2c(F)c(F)c(F)c(F)c2F)o1` gave Pol beta inh 45µM*, POLK inh -32%, Pol eta inh 20µM*, L3MBTL1 block -9%, APE1 inh -11% and POLI inh -15%.
For NS(=O)(=O)c1cccc(C(=O)N2CCCc3ccccc32)c1 the results were Pol eta inh -4%.
O=C(/C=C/c1ccco1)NC(=S)Nc1cccc(-c2nc3ccccc3s2)c1 was read as POLK inh -23%, Pol eta inh inconclusive and POLI inh inconclusive.
CCOC(=O)c1sc(NC(=O)c2nc3nc(C)cc(C(F)F)n3n2)c(C(=O)OC(C)C)c1C was read as Pol beta inh -10%, POLK inh -20%, Pol eta inh 89µM* and POLI inh -17%.
`CCOc1ccc(NC(=O)CSc2nc(-c3ccc(OC)cc3)nc3c2Cc2c(CO)cnc(C)c2O3)cc1` gave Pol beta inh 40µM*, POLK inh -3%, Pol eta inh -2% and POLI inh inconclusive.
O=C(/C=C/c1ccco1)NC(=S)Nc1cccc(-c2nc3ccccc3o2)c1 was read as Pol beta inh 28µM*, POLK inh 79µM*, Pol eta inh 32µM*, L3MBTL1 block -13%, APE1 inh 22% and POLI inh inconclusive.
For Cc1cc(SCC(=O)c2cccc([N+](=O)[O-])c2)nc(=O)[nH]1 the results were Pol beta inh -25%, POLK inh 79µM*, Pol eta inh 20µM*, APE1 inh 16% and POLI inh inconclusive.
CC(C)(C)S(=O)N1Cc2cn(Cc3ccccc3)c(=O)cc2[C@H]1CCO (stereo partly drawn) was read as POLK inh -7%, Pol eta inh -4% and POLI inh -6%.
Screening CCCCC#Cc1nc(N)c2ncn([C@@H]3O[C@H](C(=O)NCC)[C@@H](O)[C@H]3O)c2n1 returned Pol beta inh 11%[57.1 µM], Pol eta inh 0%[57.1 µM], APE1 inh -4% and POLI inh 4%[58.9 µM].
For COc1ccc(C(=O)O)cc1NC(=S)NC(=O)c1ccc(-c2ccc(Cl)cc2)o1 the results were Pol beta inh -2%, POLK inh -16%, Pol eta inh 20µM*, APE1 inh -2% and POLI inh inconclusive.
COC(=O)C1CCN(CC(=O)Nc2sc3c(c2C#N)CCC3)CC1 was read as Pol beta inh 40µM*, POLK inh -1%, Pol eta inh inconclusive, L3MBTL1 block -12%, APE1 inh -4% and POLI inh -35%.
Screening COc1cc(/C=C2\SC(=S)N(NC(=O)c3ccc(O)c(OC)c3)C2=O)ccc1O returned Pol beta inh inconclusive, POLK inh -28%, Pol eta inh inconclusive, APE1 inh 1% and POLI inh 22µM*.
Screening CCOc1ccc(NC(=O)CNS(=O)(=O)c2ccc(Br)s2)cc1 returned Pol beta inh 19%, POLK inh -14%, Pol eta inh -5% and POLI inh 6%.
Screening CC(=O)Nc1ccc(S(=O)(=O)c2cc(O)ccc2O)cc1 returned Pol beta inh 17%, POLK inh inconclusive, Pol eta inh -7%, L3MBTL1 block 0%, APE1 inh 6% and POLI inh inconclusive.
Screening CCOc1ccc(C(=O)Nc2ccc(C(=O)OCc3cc(=O)n4c(C)csc4n3)cc2)cc1 returned Pol beta inh 18µM*, POLK inh -6%[60.1 µM], Pol eta inh -17% and POLI inh inconclusive.
`C=C(C(C)=O)C(O)c1ccco1` (stereo not drawn) gave APE1 inh 2%.
Cc1ccc(-n2c(O)c(/C=N/Nc3ccc(S(=O)(=O)N4CCOCC4)cc3[N+](=O)[O-])c3ccccc3c2=O)c(C)c1 was read as Pol beta inh 79µM*, POLK inh -16%, Pol eta inh 45µM*, L3MBTL1 block inconclusive, APE1 inh -7% and POLI inh inconclusive.
For COc1cccc(NC(=O)NNC(=O)CCc2ccc(O)c(O)c2)c1 the results were Pol beta inh 42%, POLK inh 25µM*, Pol eta inh -5%, APE1 inh 17% and POLI inh 40µM*.
`O=C(Cn1nc(C(=O)O)c2ccccc2c1=O)Nc1cccc(S(=O)(=O)N2CCCC2)c1` gave POLK inh -15%, Pol eta inh 4%, L3MBTL1 block -17%, APE1 inh 7% and POLI inh 108%.
